Source: PubChem
This is a sample that favours compounds with a hit; in the whole collection about 4.1% have one here.
MITF TRPM1 inh = MITF TRPM1 promoter inhibition in SK-MEL-5 cells; SK-MEL-5 TRPM1 promoter luciferase, 24 h; inhibition, % at 12.5 µM; hit rate 0.83% among 330,000;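 active = mean inhibition across replicates of 60% or more, whatever share of single replicates reaches that level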
Peg3 prom inh-1 = inhibitors of Peg3 promoter; AID 588405; HeLa PEG-Prom luciferase reporter, luminescence, overnight; hit rate 1.7% among 360,000; inhibition, % at 20 µM;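 active = inhibition of at least 50% at 20 µM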
TWEAK-Fn14 inh = blocks TWEAK-Fn14 interaction in a reporter cell assay; inhibition, % at 10 µM; TWEAK-stimulated Fn14 reporter cells, luciferase luminescence, 8 h; hit rate 2% among 360,000; in the data active = inhibition above about 50%
LMP1 NFkB inh = Epstein-Barr LMP1 NF-kappaB reporter inhibition | LMP1-induced NF-kappaB luciferase reporter cells, luminescence | inhibition, % at 12.5 µM | hit rate 0.69% among 350,000 | AID 504558; in the data active = inhibition above about 41%;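 note: 0% = neutral control wells and 100% = reference inhibitor control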
TROY NFkB inh = inhibitors of TROY-dependent NF-kB signaling. hit rate 0.98% among 360,000. inhibition, % at 10 µM. Q293 LMP1-TROYcd NF-kB luciferase reporter, 4 h;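 active = compounds whose plate-normalised and pattern-corrected inhibition of the luciferase reporter signal at the single screening dose is 50% or more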
Shn3 inh set2 = inhibitors of Schnurri-3 3'UTR reporter in osteoblasts; AID 588674; Clone20 osteoblast Shn3 3'UTR firefly luciferase, 24 h; hit rate 0.52% among 360,000; inhibition, % at 12.5 µM;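 active = mean inhibition of at least 75% with every replicate also reaching 75%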;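 note: 0% = median of neutral control wells and 100% = pilot-screen positive control compound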
Peg3 prom inh-2 = confirmation of Peg3 promoter inhibitors; shares compounds with Peg3 prom inh-1; HeLa PEG-Prom luciferase reporter, luminescence, overnight; inhibition, % at 20 µM; hit rate 84% among 1,300; AID 602417;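 active = at 20 µM dose, 40% or more inhibition averaged across four replicates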
* = called active by the depositor; . = no result shown; ! = not confirmed by another sample.

SMILES	MITF TRPM1 inh	Peg3 prom inh-1	TWEAK-Fn14 inh	LMP1 NFkB inh	TROY NFkB inh	Shn3 inh set2	Peg3 prom inh-2
O=C(Nc1nnc(-c2ccc(Cl)cc2)o1)C1CCCCC1	-15	-60	-4	-13	-18	-6	.
CN(C)c1ccc(C=C2SC(=S)N(Cc3ccco3)C2=O)cc1	.	-59	-26	-8	-29	1	.
CN(C)c1ccc(/C=N/NC(=O)c2nnn(-c3nonc3N)c2COc2ccc(F)cc2)cc1	-6	87*	-18	-5	36	6	51*
COc1ccc(C2c3c(ncn(CCCN4CCOCC4)c3=N)Oc3ccc4ccccc4c32)cc1OC (configuration not stated)	80*	69*	-19	-20	11	1	86*
COc1ccc2c(c1)[nH]c1c(=O)n(/N=C/C3C(C)C=C(C)CC3C)c(=O)[nH]c12 (configuration not stated)	12	58*	0	-40	6	26	45*
CCCc1nc2c(=O)n(C)c(=O)nc-2n(C)n1	104*	104*	104*	90*	90*	97*	100*
CCCCCCN1C=C/C(=C\C=C(C#N)C#N)c2ccccc21	36	56*	-16	26	8	67	45*
Cn1cccc1-c1cc(C(=O)N/N=C/c2cc(Br)ccc2O)[nH]n1	62*	58*	-21	33	15	80	62*
O=C(Nc1ccc(Cc2ccncc2)cc1)c1ccc([N+](=O)[O-])o1	45	103*	1	-25	-19	98*	95*
O=C1NC[C@H](CCCCN2C[C@H](Cc3ccc(O)cc3)N(Cc3ccccc3)C(=O)C2=O)N(CCc2ccc(O)cc2)C1=O	.	.	-6	.	-6	.	.
Cc1onc(-c2ccccc2Cl)c1C(=O)N1CCC(C(N)=O)CC1	-13	-5	0	-7	-16	-5	.
Cc1onc(-c2ccc(Cl)cc2Cl)c1-c1csc(N/N=C/c2ccccc2Cl)n1	-8	65*	-16	23	-20	7	37
CC(C)CC1NC(=O)N(CC(=O)N2c3ccccc3NC(=O)C2(C)C)C1=O (configuration not stated)	13	11	-30	-6	0	-12	.
CCN1CCN(Cc2ccc(NC(=O)c3cc(NC(=O)c4ccno4)cc(OC)c3)cc2C(F)(F)F)CC1	-4	62*!	7	1	-10	3	48*
CCCc1ccc(C(=O)O/N=C(\N)c2ccccn2)cc1	73*	108*	99*	69*	83*	75	97*
N=c1n(CCN2CCCC2)c2ccccc2n1CC(O)c1ccc(Cl)c(Cl)c1 (configuration not stated)	99*	115*	-36	34	8	15	98*
Oc1cccc(C(Nc2nccs2)c2ccc3cccnc3c2O)c1 (configuration not stated)	48	56*	12	51*	12	91*	85*
COc1ccccc1CCNC(=O)c1cc(-c2ccncc2)nc2ccc(Br)cc12	1	60*	33	-45	11	24	36
Cc1ccc(NC(=O)Nc2ccnc(-c3cccnc3)n2)cc1	10	88*	21	-30	-23	-12	67*
CC(=O)NC(c1cc(Cl)c2ccccc2c1O)C(C)C (configuration not stated)	7	-5	3	4	24	27	.
CC(=O)NNc1nc(-c2ccccc2)c2cc(Cl)ccc2n1	.	2	-3	-1	-6	13	.
CC(NC(=O)NC1CCCCC1)C(c1cccs1)N1CCN(C)CC1 (configuration not stated)	1	1	4	6	-5	-3	.
CC1Cc2ccccc2N1C(=O)CN1C(=O)CN(C)C(=O)c2ccccc21 (configuration not stated)	-1	5	-1	4	14	-23	.
CCC(C)Sc1ccc(-c2nc3ccccn3c2NCc2ccccc2)cc1OC (configuration not stated)	6	93*	-13	3	-65	-38	97*
Cc1cc(C(=O)COC(=O)c2ccccc2O)c(C)n1Cc1cccs1	90*	91*	102*	87*	64*	91*	87*
SMILES	MITF TRPM1 inh	Peg3 prom inh-1	TWEAK-Fn14 inh	LMP1 NFkB inh	TROY NFkB inh	Shn3 inh set2	Peg3 prom inh-2
C=CCN=C1NN=C(c2cc(C)n(CC=C)c2C)CS1	84*	74*	47	53*	14	72	82*
NC(C(=O)O)C1ON=C(Cl)C1O (configuration not stated)	25	59*	7	-4	-4	-5	62*
CN(C)CCCN(C(=O)c1ccc(C(=O)c2ccccc2)cc1)c1nc2cc3c(cc2s1)OCO3	19	86*	-24	2	9	34	90*
O=C(Nc1ccc(N2CCOCC2)c(S(=O)(=O)Nc2ccccc2Cl)c1)c1ccc(F)cc1	2	36	-9	4	9	14	.
COc1ccc(C2NC3=C(CCC3)C3(C#N)C4(N=C(N)C23C#N)OCCO4)cc1 (configuration not stated)	17	67*	24	8	12	22	30
N/C(=N\OC(=O)CCCCCN1C(=O)c2ccccc2C1=O)c1ccccc1	-32	-57	-9	3	11	-28	.
CCOC(=O)c1cc(NC(=O)N(C(C)C)C2CCCCC2)c(C)nc1C	-8	6	-5	-4	-4	-25	.
Cc1cc(C(=O)COC(=O)C2=COCCO2)c(C)n1-c1ccccc1	81*	60*	103*	72*	87*	37	72*
Cc1ccc(NC(=O)CSc2nnc(C(F)(F)F)n2C)cc1[N+](=O)[O-]	-6	-12	6	1	-3	10	.
CC(=O)c1sc2nc(C)cc(C)c2c1N	-12	-27	0	6	1	5	.
CCOc1ccc(C(=O)Nc2cccc(C(=O)O)c2C)cc1Cl	67*	55*	68*	15	-15	8	14
Cc1ccc(C)c(NC(=O)CN(C)C(=O)COc2ncnc3sccc23)c1	8	-11	1	-1	19	9	.
CCNS(=O)(=O)c1ccc(CCC(=O)Nc2ccc(C(=O)OC)cc2)cc1	6	1	25	2	19	-1	.
CC(C)CC(N)c1csc(NC(=O)Nc2ccccc2C(C)(C)C)n1 (configuration not stated)	.	67*	11	.	3	5	91*
CCCCNc1nc(=S)n(-c2ccccc2)c(C)c1C(C)=O	64*	114*	11	7	4	-9	94*
COc1nc(N)c(C#N)c(-c2ccc(N(C)CCC#N)cc2)c1C#N	10	58*	4	4	17	22	66*
